According to PubChem BioAssay (Tox21):
Records with an inconclusive call do not appear. Activity calls are given as the source filed them. Unless noted, calls come from the whole dose curve.

Experiments:
[1] = Nuclear factor erythroid 2-related factor 2/antioxidant responsive element (Nrf2/ARE) small molecule agonists: qHTS cell viability counter screen in human keratinocytes (AID 1919968; active = well fitted curve in the direction sought with a large enough effect in the repeat runs; an effect the other way counts as inactive or inconclusive; note: nearly all actives have a fitted effect of over 55% in size)
Outline: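 CellTiter-Fluor fluorescence, read 1 h after reagent, gave viability in the same wells as the ARE-luciferase assay. KeratinoSens cells (1,500/well) had 23 h compound exposure at 37 C/5% CO2 following 5 h plating.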

[2] = Nuclear factor erythroid 2-related factor 2/antioxidant responsive element (Nrf2/ARE) small molecule agonists: luciferase reporter gene qHTS assay in human keratinocytes (AID 1919969); note: nearly all actives have a fitted effect of over 35% in size
[3] = target: Gonadotropin-releasing hormone receptor (Homo sapiens) (UniProt P30968); test: Human gonadotropin-releasing hormone receptor (GnRHR) small molecule agonists, calcium flux assay in GnRHR-HEK293 cells (AID 1920063); note: nearly all actives have a fitted effect of over 35% in size
Chain of Gonadotropin-releasing hormone receptor (Homo sapiens) (P30968 whole entry, looked up): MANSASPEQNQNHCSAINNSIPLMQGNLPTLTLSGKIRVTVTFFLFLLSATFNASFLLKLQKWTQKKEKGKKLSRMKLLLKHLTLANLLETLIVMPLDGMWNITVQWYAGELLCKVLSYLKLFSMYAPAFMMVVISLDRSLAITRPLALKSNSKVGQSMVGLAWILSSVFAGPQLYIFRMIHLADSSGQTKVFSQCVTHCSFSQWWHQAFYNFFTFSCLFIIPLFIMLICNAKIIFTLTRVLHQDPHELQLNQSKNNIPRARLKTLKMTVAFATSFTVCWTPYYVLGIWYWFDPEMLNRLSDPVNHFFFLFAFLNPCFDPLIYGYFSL
Outline: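 Agonist mode: compounds at 15 concentrations, in triplicate, went onto calcium dye-loaded GnRHR-HEK293 cells. Intracellular calcium was then followed as 480/540 nm fluorescence at 1 s intervals over 3 min.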

[4] = target: KiSS-1 receptor (Homo sapiens) (UniProt Q969F8); test: Human kisspeptin (KISS1R) small molecule agonists, calcium flux assay in KISS1R-HEK293 cells (AID 1920064; active = well fitted curve in the direction sought with a large enough effect in the repeat runs; an effect the other way counts as inactive or inconclusive)
Chain of KiSS-1 receptor (Homo sapiens) (Q969F8 whole entry, looked up): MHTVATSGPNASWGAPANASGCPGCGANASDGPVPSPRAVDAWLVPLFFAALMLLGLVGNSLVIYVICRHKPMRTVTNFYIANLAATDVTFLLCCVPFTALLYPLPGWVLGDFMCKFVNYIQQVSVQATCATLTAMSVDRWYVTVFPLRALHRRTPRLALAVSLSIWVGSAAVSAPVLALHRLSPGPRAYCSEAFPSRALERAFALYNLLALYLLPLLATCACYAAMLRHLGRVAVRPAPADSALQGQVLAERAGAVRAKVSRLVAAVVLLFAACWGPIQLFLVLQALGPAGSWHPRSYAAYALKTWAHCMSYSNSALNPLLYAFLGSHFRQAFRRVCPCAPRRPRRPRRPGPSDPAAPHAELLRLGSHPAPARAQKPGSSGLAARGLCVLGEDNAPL
Outline: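 Agonist mode: intracellular calcium rise tracked at 1 s intervals over 3 min (480/540 nm) immediately after compound addition to dye-loaded KISS1R-HEK293 stable cells. Each compound tested at 15 concentrations in triplicate.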

[5] = G protein-coupled receptor (GPCR) small molecule agonists, calcium flux assay: HEK293 wild type cell line counter screen (AID 1920065)
Outline: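 Calcium flux counter screen: compound added in agonist mode at 15 concentrations in triplicate to dye-loaded parental HEK293 cells. Fluorescence (480/540) read kinetically for 3 min; ATP served as positive control.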

[6] = p53 small molecule agonists, cell-based qHTS assay with human liver microsomes (AID 1963577)
Outline: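 Fluorescence of the beta-lactamase reporter in p53RE-bla cells, detected with LiveBLAzer substrate (2 h, room temperature, dark), served as the read-out after 16 h compound exposure at 37 C with human liver microsomes and NADPH, each 0.5 mg/mL final.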

[7] = p53 small molecule agonists, cell-based qHTS assay with rat liver microsomes (AID 1963578)
Outline: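 Cells carrying a p53 response element–beta-lactamase reporter were plated and rested 5 h, then dosed with compound in DMSO plus rat liver microsomes and NADPH, each at 0.5 mg/mL final. After 16 h at 37 C, LiveBLAzer substrate was added for 2 h.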

[8] = p53 small molecule agonists, cell-based qHTS assay with human liver microsomes: qHTS cell viability counter screen (AID 1963579); note: nearly all actives have a fitted effect of over 45% in size
Outline: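 Cytotoxicity counter screen: p53RE-bla, 4,000 cells/well; 5 h settle, 37 C/5% CO2; cpd + HLM 0.5 mg/mL + NADPH 0.5 mg/mL (final); 16 h, 37 C; CellTiter-Glo, 30 min RT, luminescence.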

[9] = p53 small molecule agonists, cell-based qHTS assay with rat liver microsomes: qHTS cell viability counter screen (AID 1963580); note: nearly all actives have a fitted effect of over 45% in size
Outline: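 Cytotoxicity counter screen: intracellular ATP measured by CellTiter-Glo luminescence in the same wells as the beta-lactamase reporter read, on HCT-116 p53RE-bla cells exposed 16 h at 37 C to compounds with rat liver microsomes and NADPH, each 0.5 mg/mL final.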

[10] = p53 small molecule agonists, cell-based qHTS assay: qHTS cell viability counter screen (AID 1963581); note: nearly all actives have a fitted effect of over 45% in size
Outline: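 Counter screen read by CellTiter-Glo luminescence (ATP content, 30 min at room temperature), run in the same wells as the beta-lactamase reporter read. HCT-116 p53RE-bla cells saw compounds for 16 h at 37 C.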

[11] = p53 small molecule agonists, cell-based qHTS assay (AID 1963582; active = well fitted activation curve with a large enough effect in the signal ratio in the repeat runs, not every such curve was filed as active; the % refers to the signal ratio)
Outline: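 Read-out is beta-lactamase FRET fluorescence after 2 h at room temperature with LiveBLAzer B/G substrate. p53 response element-bla cells were treated 16 h at 37 C with compounds in DMSO, added 5 h after seeding.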

[12] = target: 5-hydroxytryptamine receptor 2A (Homo sapiens) (UniProt P28223); test: 5-hydroxytryptamine receptor 2A (HTR2A) small molecule antagonists, cell-based qHTS assay (AID 1963586); note: nearly all actives have a fitted effect of over 45% in size
Chain of 5-hydroxytryptamine receptor 2A (Homo sapiens) (P28223 whole entry, looked up): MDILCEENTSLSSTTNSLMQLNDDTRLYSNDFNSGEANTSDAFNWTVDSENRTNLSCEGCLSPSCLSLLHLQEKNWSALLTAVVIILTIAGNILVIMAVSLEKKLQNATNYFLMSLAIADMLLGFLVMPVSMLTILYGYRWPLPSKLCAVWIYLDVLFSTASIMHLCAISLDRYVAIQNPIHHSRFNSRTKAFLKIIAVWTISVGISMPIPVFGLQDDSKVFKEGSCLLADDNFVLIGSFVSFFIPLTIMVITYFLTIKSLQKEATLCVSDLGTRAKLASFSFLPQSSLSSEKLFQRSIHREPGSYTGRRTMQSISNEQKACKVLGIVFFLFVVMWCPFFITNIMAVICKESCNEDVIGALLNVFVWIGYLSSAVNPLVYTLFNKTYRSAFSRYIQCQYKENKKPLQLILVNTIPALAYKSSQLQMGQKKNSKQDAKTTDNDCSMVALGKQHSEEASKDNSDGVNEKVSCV
Outline: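 CHO cells stably expressing human HTR2A were plated for 18 h at 37 C, then loaded with calcium dye for 1 h. Compounds were preincubated 5 min at room temperature before DOI (4 nM solution) was added. Kinetic fluorescence was read for 3 min.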

[13] = target: 5-hydroxytryptamine receptor 2A (Homo sapiens) (UniProt P28223); test: 5-hydroxytryptamine receptor 2A (HTR2A) small molecule agonists, cell-based qHTS assay (AID 1963587); note: nearly all actives have a fitted effect of over 30% in size
Outline: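 CHO cells stably expressing human HTR2A, plated 18 h, loaded with calcium dye 1 h at 37 C. Agonist mode: compounds added and intracellular calcium fluorescence recorded kinetically for 2 min at 1 sec intervals.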

[14] = target: Muscarinic acetylcholine receptor M1 (Homo sapiens) (UniProt P11229); test: Cholinergic receptor muscarinic 1 (CHRM1) small molecule antagonists, cell-based qHTS assay (AID 1963588); note: nearly all actives have a fitted effect of over 40% in size
Chain of Muscarinic acetylcholine receptor M1 (Homo sapiens) (P11229 whole entry, looked up): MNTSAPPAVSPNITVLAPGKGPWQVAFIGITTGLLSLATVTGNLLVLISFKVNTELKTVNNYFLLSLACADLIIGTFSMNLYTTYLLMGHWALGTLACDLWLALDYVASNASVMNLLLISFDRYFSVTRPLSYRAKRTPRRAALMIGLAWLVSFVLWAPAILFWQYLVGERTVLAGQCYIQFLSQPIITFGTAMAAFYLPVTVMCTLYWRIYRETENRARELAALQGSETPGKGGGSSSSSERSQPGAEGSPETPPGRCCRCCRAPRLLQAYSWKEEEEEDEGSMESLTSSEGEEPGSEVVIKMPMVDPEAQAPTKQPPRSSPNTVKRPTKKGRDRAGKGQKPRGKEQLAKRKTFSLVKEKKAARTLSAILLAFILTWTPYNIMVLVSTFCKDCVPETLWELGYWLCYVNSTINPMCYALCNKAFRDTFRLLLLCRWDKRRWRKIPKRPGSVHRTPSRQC
Outline: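 Compounds were tested at 15 concentrations in three independent runs. Dye-loaded CHRM1-CHO cells were exposed 5 min at room temperature before stimulation by acetylcholine added at 50nM. Intracellular calcium was read kinetically on FDSS for 3 min.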

[15] = cAMP Responsive Elements (CRE) small molecule agonists, cell-based qHTS assay (AID 1963590)
Outline: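 Agonist mode: compound added to CRE-bla HEK 293T cells (2,000/well, 18 h after plating) for 3 h at 37 C/5% CO2. Reporter activity detected via FRET beta-lactamase substrate, 2 h room-temperature loading.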

[16] = cAMP Responsive Elements (CRE) small molecule antagonists, cell-based qHTS assay (AID 1963591; active = well fitted inhibition curve with a large enough effect in the signal ratio in the repeat runs, not every such curve was filed as active; the % refers to the signal ratio)
Outline: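 Antagonist mode: compounds are added alongside the adenylyl cyclase activator NKH477 (0.25 uM final) to CRE-bla HEK293T cells for 3 h. LiveBLAzer FRET substrate, 2 h at room temperature, reports bla expression.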

[17] = target: Beta-2 adrenergic receptor (Homo sapiens) (UniProt P07550); test: Adrenergic beta2 receptor (ADRB2) small molecule antagonists, cell-based qHTS assay (AID 1963592); note: series mostly up to about 92 µM; nearly all actives have a fitted effect of over 50% in size
Chain of Beta-2 adrenergic receptor (Homo sapiens) (P07550 whole entry, looked up): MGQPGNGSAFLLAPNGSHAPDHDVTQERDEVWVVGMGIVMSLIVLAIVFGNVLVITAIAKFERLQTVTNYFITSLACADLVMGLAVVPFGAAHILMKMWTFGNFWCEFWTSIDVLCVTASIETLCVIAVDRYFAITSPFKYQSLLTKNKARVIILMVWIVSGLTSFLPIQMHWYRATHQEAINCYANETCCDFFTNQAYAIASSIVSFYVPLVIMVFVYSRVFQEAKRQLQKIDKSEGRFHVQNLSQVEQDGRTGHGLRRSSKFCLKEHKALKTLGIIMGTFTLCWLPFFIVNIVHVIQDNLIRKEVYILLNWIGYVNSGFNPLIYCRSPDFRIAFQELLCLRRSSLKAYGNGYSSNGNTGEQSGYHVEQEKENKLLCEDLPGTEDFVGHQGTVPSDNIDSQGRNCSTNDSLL
Outline: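 Assay format: CHO-ADRB2 cells, 18-20hr seeding at 37C/5% CO2, then compound plus 1nM isoproterenol agonist mix for 0.5hr RT. Homogeneous time-resolved fluorescence cAMP detection after 1hr, expressed as 665/615 nm ratio.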

[18] = target: D(2) dopamine receptor (Homo sapiens) (UniProt P14416); test: Dopamine D2 receptor (DRD2) small molecule agonists, cell-based qHTS assay (AID 1963594); note: nearly all actives have a fitted effect of over 35% in size
Chain of D(2) dopamine receptor (Homo sapiens) (P14416 whole entry, looked up): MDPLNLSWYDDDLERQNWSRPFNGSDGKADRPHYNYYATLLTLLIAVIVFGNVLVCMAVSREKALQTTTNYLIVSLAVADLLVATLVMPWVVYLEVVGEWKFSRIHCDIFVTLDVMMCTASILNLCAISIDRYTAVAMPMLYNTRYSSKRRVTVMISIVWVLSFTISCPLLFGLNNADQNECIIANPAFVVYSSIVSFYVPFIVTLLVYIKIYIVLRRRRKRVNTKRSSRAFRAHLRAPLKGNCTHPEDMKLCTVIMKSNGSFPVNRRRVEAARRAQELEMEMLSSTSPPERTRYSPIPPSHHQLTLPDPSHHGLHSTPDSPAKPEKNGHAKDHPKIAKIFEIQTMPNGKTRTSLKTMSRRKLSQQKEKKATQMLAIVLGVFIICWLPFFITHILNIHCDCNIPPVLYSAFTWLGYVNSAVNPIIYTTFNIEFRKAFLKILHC
Outline: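 HEK293 cells stably expressing human DRD2, pre-treated with PDE inhibitor Ro20-1724 (0.1 mM final) and compound 10 min at room temperature, then stimulated with NKH477 (200nM […]) for 30 min. cAMP read by HTRF (665/620 nm).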

[19] = target: D(2) dopamine receptor (Homo sapiens) (UniProt P14416); test: Dopamine D2 receptor (DRD2) small molecule antagonists, cell-based qHTS assay (AID 1963595; active = well fitted inhibition curve with a large enough effect in the signal ratio in the repeat runs, with a control signal flat; the % refers to the signal ratio)
Outline: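 Human DRD2 antagonist qHTS measuring cAMP by HTRF. The cells are exposed to compound for 10 min, then to NKH477 (200 nM) and quinpirole (12 nM) for 30 min at RT, with Ro20-1724 (0.1 mM) present throughout.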

[20] = target: Muscarinic acetylcholine receptor M1 (Homo sapiens) (UniProt P11229); test: Cholinergic receptor muscarinic 1 (CHRM1) small molecule agonists, cell-based qHTS assay (AID 1963589); note: nearly all actives have a fitted effect of over 35% in size
Outline: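 Agonist-mode calcium-flux screen: compounds at 15 concentrations, three independent runs, were pin-transferred onto dye-loaded human CHRM1-CHO cells. Fluorescence was then recorded kinetically every second over minutes.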

Measured: Potency

CC(=O)/C=C/c1ccco1
inactive: [1] | [2] | [3] | [4] | [5] | [6] | [7] | [8] | [9] | [10] | [11] | [12] | [13] | [14] | [15] | [16] | [17] | [18] | [19]

CC(C)CCCC(C)CCCC(C)CCCCC(C)CCCC(C)CCCC(C)C (stereo unspecified)
inactive: [1] | [2] | [3] | [4] | [5] | [6] | [7] | [8] | [9] | [10] | [11] | [12] | [13] | [14] | [15] | [16] | [17] | [19]

COc1cc(/C=C/C(N)=O)cc(OC)c1OC
inactive: [1] | [2] | [3] | [4] | [5] | [6] | [7] | [8] | [9] | [10] | [11] | [12] | [13] | [14] | [20] | [16] | [17] | [18] | [19]

C=CC(=O)CCCCC
inactive: [1] | [2] | [3] | [4] | [5] | [6] | [7] | [8] | [9] | [10] | [11] | [12] | [13] | [14] | [20] | [16] | [18] | [19]

CCc1c(Br)c(Br)c(Br)c(Br)c1Br
inactive: [1] | [2] | [3] | [4] | [5] | [6] | [7] | [8] | [9] | [10] | [11] | [12] | [13] | [14] | [15]

CS(=O)(=O)O
inactive: [1] | [2] | [3] | [4] | [5] | [6] | [7] | [8] | [9] | [10] | [11] | [12] | [13] | [14] | [15] | [16] | [17] | [18] | [19]

C/C(=C(\CCO)SS/C(CCO)=C(\C)N(C=O)Cc1cnc(C)nc1N)N(C=O)Cc1cnc(C)nc1N
inactive: [1] | [2] | [3] | [4] | [5] | [6] | [7] | [8] | [9] | [10] | [11] | [12] | [13] | [14] | [15] | [16] | [17] | [18] | [19]

CCCCSCCCC
inactive: [1] | [2] | [3] | [4] | [5] | [6] | [7] | [8] | [9] | [10] | [11] | [12] | [13] | [14] | [20] | [16] | [17] | [18] | [19]
